Experimental findings from PubChem BioAssay (NCATS) are described below.

Results filed as inconclusive are left out. Calls of active or inactive are those of the source. Unless noted, calls follow the shape of the dose curve; as a rule, active = well fitted curve in the direction sought with a large enough effect; inconclusive = small, poorly fitted or top-dose-only effect, or another doubt; inactive = no such curve, though single readings can be large; an effect the other way counts as inactive or inconclusive.

Experiment [1] addresses Lysosomal acid glucosylceramidase (Homo sapiens) (UniProt P04062). Briefly: Glucocerebrosidase-p2 (AID 348; in the data active = potency below about 10 µM; also: potency is read from the fitted curve at half-maximal effect). Conditions: purified GBA, blue fluorogenic substrate, 40 min. The gist of the method: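 Normal human glucocerebrosidase (0.2 nM) with blue fluorogenic substrate (80 uM final) in citrate/phosphate pH 5.9 with 10mM sodium taurocholate, 0.01% tween-20; 40 min RT, NaOH/glycine stop; fluorescence Ex 365/Em 440; AC50 from a titration from 0.6 nM upwards.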

The nature of experiment [2]: AP1 Signaling Pathway (AID 357; active = well fitted curve in either direction with a large enough effect, not every such curve was filed as active;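 also: ME-180 reporter cells stimulated with EGF at its EC50 level; % is scaled to controls: 0 for no effect and ±100 for the full control effect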). The following applies: ME-180 AP-1-bla reporter, EGF-induced, beta-lactamase ratio, 5 h; at 7.69 µM (top of the series) unless noted. An outline of the steps: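 AP-1-bla ME-180 cells, Opti-MEM + 0.5% dialyzed FBS, plated overnight 37 °C. Cpd titration + EC50 EGF, 5 h 37 °C. CCF4 2.5 h RT; ex 405, em 460/530 ratio → %activity, AC50.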

Experiment [3] is described as follows: NFAT Signaling Pathway (AID 444; active = well fitted curve in either direction with a large enough effect, not every such curve was filed as active;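 also: carbachol stimulus at about its EC50 of 1 µM final; % is scaled to controls: 0 for no effect and ±100 for the full control effect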). Conditions: Jurkat NFAT-bla M1, carbachol, beta-lactamase ratio, 5 h; at 7.69 µM (top of the series) unless noted. The gist of the method:
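Jurkat cells with NFAT-driven β-lactamase reporter and co-expressed M1 receptor, stimulated with carbachol (final 1 uM, ~EC50), compound titration, 5 h at 37 °C. CCF4 loaded 1 h at RT; 460/530 nm ratio gave %activity and AC50.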

Experiment [4] can be described thus: Stat Signaling Pathway (AID 446; active = well fitted curve in either direction with a large enough effect, not every such curve was filed as active;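 also: ME-180 cervical cancer cells given 40 pM IL-6 alongside compound; SIE-controlled beta-lactamase reporter measured as 460/530 nm FRET emission ratio; % is scaled to controls: 0 for no effect and ±100 for the full control effect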). The following applies: ME-180 (cervical carcinoma) SIE beta-lactamase reporter, IL-6 stimulated, 5 h; at 7.69 µM (top of the series) unless noted. An outline of the steps: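 Compound effects on IL-6-induced STAT reporter activity were measured in ME-180 cells. After overnight culture, cells were co-treated with 40 pM IL-6 for 5 hrs before beta-lactamase substrate loading at room temperature.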

In experiment [5] the target is Glucocorticoid receptor (Homo sapiens) (UniProt P04150). The experiment can be described thus: GR-GFP Redistribution (AID 450;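 active = compounds whose dose series gives a full or clear partial fitted curve of increased nuclear translocation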; also: potency is read from the fitted curve at half-maximal effect). Conditions: U2OS GR-GFP nuclear translocation, laser cytometry, 2 h.
Chain of Glucocorticoid receptor (Homo sapiens) (P04150 whole entry, looked up, the tested form may be a part): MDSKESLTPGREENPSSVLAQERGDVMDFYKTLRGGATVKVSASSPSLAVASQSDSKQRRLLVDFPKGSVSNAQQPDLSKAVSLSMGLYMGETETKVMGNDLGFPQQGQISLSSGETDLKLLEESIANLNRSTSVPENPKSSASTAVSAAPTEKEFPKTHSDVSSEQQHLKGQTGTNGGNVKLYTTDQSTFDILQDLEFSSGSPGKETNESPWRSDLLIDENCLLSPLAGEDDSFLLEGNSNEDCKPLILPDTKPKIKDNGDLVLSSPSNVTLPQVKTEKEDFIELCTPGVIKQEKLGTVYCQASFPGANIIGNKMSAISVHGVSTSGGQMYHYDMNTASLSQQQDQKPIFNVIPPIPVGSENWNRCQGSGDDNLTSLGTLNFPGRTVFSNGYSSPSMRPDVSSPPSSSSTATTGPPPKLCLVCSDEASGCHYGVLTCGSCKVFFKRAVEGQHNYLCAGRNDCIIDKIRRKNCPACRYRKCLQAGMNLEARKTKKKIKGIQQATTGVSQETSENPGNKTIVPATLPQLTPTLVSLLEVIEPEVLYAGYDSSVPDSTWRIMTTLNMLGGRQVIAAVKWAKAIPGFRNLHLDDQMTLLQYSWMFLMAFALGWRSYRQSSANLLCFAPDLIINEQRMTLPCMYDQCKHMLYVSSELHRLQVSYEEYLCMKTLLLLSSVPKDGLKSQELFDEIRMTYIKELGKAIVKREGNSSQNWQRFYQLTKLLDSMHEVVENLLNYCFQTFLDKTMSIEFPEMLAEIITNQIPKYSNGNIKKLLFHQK
Experiment [6] has the same target. Briefly: GR-EFC Redistribution (AID 451; calls by dose curve; also: potency is read from the fitted curve at half-maximal effect). The following applies: CHO-K1 GR-EFC translocation, beta-gal luminescence, 2 h. An outline of the steps: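 CHO-K1 cells expressing nuclear EA and GR-ED fragments of b-gal; compounds titrated up to 46 uM final, 2 h at 37 C. GR nuclear translocation read as complemented b-gal luminescence after 1 h RT detection.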
Experiment [7] addresses Mitogen-activated protein kinase 10 (Mus musculus) (UniProt Q61831). The experiment can be described thus: JNK3 AlphaScreen Assay (AID 530; active = well fitted curve in either direction with a large enough effect, not every such curve was filed as active;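 also: kinase came from lysate of stimulated human HepG2 cells; signal reports phosphorylation of biotinylated GST-cJun 1-79 at Ser73 with 10 µM ATP; % is scaled to controls: 0 for no effect and ±100 for the full control effect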). Conditions: JNK3 lysate, c-Jun phosphorylation; series mostly up to 57.1 µM. An outline of the steps: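 Activity was read by AlphaScreen after JNK3-containing HepG2 lysate (cytokine pre-activated) phosphorylated biotinylated GST-cJun with 10 uM ATP at room temperature. Phospho-Ser73 cJun antibody with Protein-A acceptor beads provided detection.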

Experiment [8] addresses 3',5'-cyclic-AMP phosphodiesterase 4B (Homo sapiens) (UniProt Q07343). The experiment can be described thus: qHTS Assay for Inhibitors of PDE-IV (AID 607; active = well fitted activation curve with a large enough effect in the main read-out, with a control signal flat, not every such curve was filed as active; also: % of control where 0% means no effect). Conditions: HEK293 ACTOne CNG channel cells, membrane potential fluorescence; series mostly up to 22.9 µM. The gist of the method:
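ACTOne HEK293 cells carry a modified cAMP-gated CNG channel and express endogenous PDE4; plated 1000 cells/well, compounds up to 22.9 uM final. Membrane-potential dye fluorescence (ex 535/em 590) was read; parental cells received 10 uM forskolin + 100 uM RO 20-1724.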

Experiment [9] in a line: qHTS Assay for Lipid Storage Modulators (AID 1519; calls by dose curve). The following applies: Drosophila S3 cells, BODIPY lipid droplet/cell ratio, laser cytometry, cells loaded with oleic acid; for activity change, negative = inhibition: at 57.5 µM (top of the series). An outline of the steps:
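Cells seeded at 5,000 per well were treated with compounds over a concentration series and loaded with oleic acid (400 uM, as added). Lipid droplet fluorescence (488 nm excitation, 500-530 nm channel) was read by laser-scanning cytometry and normalized to 20 uM Triacsin C.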
For orientation: qHTS replaces the single test concentration by a dilution series.

Experiment [10] deals with Dual specificity protein kinase CLK4 (Homo sapiens) (UniProt Q9HAZ1). Briefly: qHTS Assay for Inhibitors of CDC-like Kinase 4 (Kinase-Glo Assay) (AID 1770). Also: nearly all actives have a fitted effect of over 65% in size. Also: potency is read from the fitted curve at half-maximal effect. The following applies: recombinant Clk4, Kinase-Glo ATP depletion luminescence; series mostly up to 66.7 µM. An outline of the steps: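 25 nM Clk4 with 100 uM RS repeat peptide and 1 uM ATP (final) in Tris pH7.5, 10 mM MgCl2, 4.5 h at room temperature. Remaining ATP measured by Kinase-Glo luciferase luminescence.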
Chain of Dual specificity protein kinase CLK4 (Homo sapiens) (Q9HAZ1 whole entry, looked up): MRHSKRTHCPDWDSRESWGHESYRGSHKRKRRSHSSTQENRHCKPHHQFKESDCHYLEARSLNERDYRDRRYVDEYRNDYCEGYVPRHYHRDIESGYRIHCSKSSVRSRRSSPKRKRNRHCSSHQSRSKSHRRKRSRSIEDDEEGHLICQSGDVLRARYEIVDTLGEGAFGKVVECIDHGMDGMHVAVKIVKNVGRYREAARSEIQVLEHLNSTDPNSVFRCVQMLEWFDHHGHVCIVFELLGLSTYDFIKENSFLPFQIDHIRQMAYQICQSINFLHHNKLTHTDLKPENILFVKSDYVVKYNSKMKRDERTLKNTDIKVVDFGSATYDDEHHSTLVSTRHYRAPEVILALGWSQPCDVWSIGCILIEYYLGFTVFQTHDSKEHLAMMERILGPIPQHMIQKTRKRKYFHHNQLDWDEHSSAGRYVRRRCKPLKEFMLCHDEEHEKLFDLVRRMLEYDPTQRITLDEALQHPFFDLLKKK

For experiment [11] the target is unchanged. The experiment can be described thus: qHTS Assay for Inhibitors of CDC-like Kinase 4 (ADP-Glo Assay) (AID 1771). Also: nearly all actives have a fitted effect of over 70% in size. Also: potency is read from the fitted curve at half-maximal effect. The following applies: recombinant CLK4, ADP-Glo luminescence; series mostly up to 80 µM. An outline of the steps:
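Compounds are pin-transferred onto substrate mix (100 uM RS peptide, 1 uM ATP), then 25 nM Clk4 is added. After 1 hr at room temperature, ADP-Glo reagent runs 45 min, detection reagent 30 min, then luminescence is read.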

Experiment [12] has the same target. The experiment can be described thus: qHTS Assay for Inhibitors of CDC-like Kinase 4 (ADP-FP Assay) (AID 1795). Also: % is scaled to controls: 0 for no effect and ±100 for the full control effect; nearly all actives have a fitted effect of over 60% in size. Conditions: Transcreener ADP fluorescence polarization; series mostly up to 50 µM. An outline of the steps:
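Recombinant Clk4 (6.25 nM) phosphorylated 100 uM RS repeat peptide with 1 uM ATP in 25 mM Tris pH 7.5, 10 mM MgCl2, 0.5 mM EGTA, 2.5 mM DTT, 0.01% Triton X-100 for 1 h. ADP was detected by Transcreener ADP2 competitive fluorescence polarization after 30 min at room temperature.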

The target of experiment [13] is Ubiquitin carboxyl-terminal hydrolase 1 (Homo sapiens) (UniProt O94782). Briefly: Inhibitors of USP1/UAF1: Pilot qHTS (AID 504865).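 Also: rhodamine fluorescence freed from ubiquitin-rhodamine substrate followed over time; top concentration of the series differs between compounds; % is scaled to controls: 0 for no effect and ±100 for the full control effect; nearly all actives have a fitted effect of over 35% in size.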 Conditions: purified USP1/UAF1, Ub-rhodamine cleavage fluorescence; series mostly up to 54.9 µM. The gist of the method:
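USP1/UAF1 complex at 1 nM preincubated 15 min at room temperature with compound, then Ub-Rho substrate added at 150 nM final. Fluorescence (480/540 nm) read kinetically in 50 mM HEPES pH 7.8, 0.5 mM EDTA, 1 mM TCEP, 0.1 mg/ml BSA, 0.01% Tween-20.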

A short description of experiment [14]: Primary qHTS for small molecule stabilizers of the endoplasmic reticulum resident proteome: Secreted ER Calcium Modulated Protein (SERCaMP) assay (AID 1508630). Also: % is scaled to controls: 0 for no effect and ±100 for the full control effect. The following applies: SH-SY5Y GLuc-SERCaMP (Gaussia luciferase released on ER calcium loss) secretion, thapsigargin, luminescence; series mostly up to 38.4 µM. The gist of the method:
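The SH-SY5Y reporter protocol was run at 3 concentrations up to 38.3 uM (primary) or 11 concentrations (follow-up): 16 h compound, 100 nM thapsigargin for 4 h, then extracellular luciferase luminescence.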

For experiment [15], the target named is Cytochrome P450 1A2 (Homo sapiens) (UniProt P05177). Briefly: p450-cyp1a2 (AID 410; calls by dose curve; also: potency is read from the fitted curve at half-maximal effect). Conditions: recombinant CYP1A2, luciferin-ME demethylation, luminescence; series mostly up to 57 µM. An outline of the steps:
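O-Demethylation of luciferin 6' methyl ether by human CYP1A2 is monitored as luciferase luminescence. Substrate sits at Km (100uM); enzyme is 20nM. Values are scaled to 57 uM furafylline as maximal inhibition.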

In experiment [16] the target is Cytochrome P450 3A4 (Homo sapiens) (UniProt P08684). The experiment can be described thus: qHTS Assay for Inhibitors and Substrates of Cytochrome P450 3A4 (AID 884). Also: potency is read from the fitted curve at half-maximal effect; nearly all actives have a fitted effect of over 50% in size. Conditions: recombinant CYP3A4, Luciferin-PPXE luminescence; series mostly up to 57.1 µM. An outline of the steps: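 Luminescent readout of luciferin produced by CYP3A4 (20 nM) dealkylation of Luciferin-PPXE, 25 uM (its KM). NADPH-driven reaction ran 60 min at RT after 10 min compound preincubation; data scaled to 57 uM ketoconazole as 100% inhibition.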
Chain of Cytochrome P450 3A4 (Homo sapiens) (P08684 whole entry, looked up): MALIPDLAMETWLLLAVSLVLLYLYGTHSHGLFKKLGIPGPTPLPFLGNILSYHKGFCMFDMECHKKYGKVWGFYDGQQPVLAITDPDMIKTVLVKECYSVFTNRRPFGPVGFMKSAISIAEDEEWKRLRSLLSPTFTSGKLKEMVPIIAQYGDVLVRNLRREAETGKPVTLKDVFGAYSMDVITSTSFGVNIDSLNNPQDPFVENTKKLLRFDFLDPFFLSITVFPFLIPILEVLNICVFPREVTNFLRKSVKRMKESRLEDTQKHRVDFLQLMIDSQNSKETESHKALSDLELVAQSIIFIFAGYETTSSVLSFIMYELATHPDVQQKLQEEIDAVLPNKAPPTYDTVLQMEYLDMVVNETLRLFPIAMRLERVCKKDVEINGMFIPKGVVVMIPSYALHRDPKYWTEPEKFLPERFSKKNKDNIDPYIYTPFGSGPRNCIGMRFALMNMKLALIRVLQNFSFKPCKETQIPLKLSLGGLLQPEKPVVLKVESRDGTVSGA

For experiment [17] the target is unchanged. Briefly: qHTS Assay for Activators of Cytochrome P450 3A4 (AID 885). Also: nearly all actives have a fitted effect of over 65% in size. Conditions: recombinant CYP3A4, Luciferin-PPXE luminescence, 60 min; series mostly up to 57.1 µM. An outline of the steps: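 CYP3A4 activity: Luciferin-PPXE O-dealkylation, 25uM substrate, 200mM KPO4, RT throughout. Read-out is luciferase luminescence; higher values reflect activation.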

Experiment [18] concerns the target Cytochrome P450 2C19 (Homo sapiens) (UniProt P33261). Briefly: qHTS Assay for Inhibitors and Substrates of Cytochrome P450 2C19 (AID 899). Also: potency is read from the fitted curve at half-maximal effect; nearly all actives have a fitted effect of over 60% in size. Conditions: recombinant CYP2C19, luciferin-H EGE luminescence; series mostly up to 57.1 µM. An outline of the steps:
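Signal comes from luciferase acting on luciferin released by CYP2C19-mediated hydroxylation of Luciferin-H EGE, 10uM (KM). Assay mix: 5nM enzyme, 50mM KPO4; 60 min at 37C with NADPH regeneration. Data normalized against 57uM ketoconazole.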

The mark [19] stands for this setting: measured here: cell count channel max response.
Setting [20] is: measured here: lipid channel max response.

Chain of 3',5'-cyclic-AMP phosphodiesterase 4B (Homo sapiens) (Q07343 whole entry, looked up): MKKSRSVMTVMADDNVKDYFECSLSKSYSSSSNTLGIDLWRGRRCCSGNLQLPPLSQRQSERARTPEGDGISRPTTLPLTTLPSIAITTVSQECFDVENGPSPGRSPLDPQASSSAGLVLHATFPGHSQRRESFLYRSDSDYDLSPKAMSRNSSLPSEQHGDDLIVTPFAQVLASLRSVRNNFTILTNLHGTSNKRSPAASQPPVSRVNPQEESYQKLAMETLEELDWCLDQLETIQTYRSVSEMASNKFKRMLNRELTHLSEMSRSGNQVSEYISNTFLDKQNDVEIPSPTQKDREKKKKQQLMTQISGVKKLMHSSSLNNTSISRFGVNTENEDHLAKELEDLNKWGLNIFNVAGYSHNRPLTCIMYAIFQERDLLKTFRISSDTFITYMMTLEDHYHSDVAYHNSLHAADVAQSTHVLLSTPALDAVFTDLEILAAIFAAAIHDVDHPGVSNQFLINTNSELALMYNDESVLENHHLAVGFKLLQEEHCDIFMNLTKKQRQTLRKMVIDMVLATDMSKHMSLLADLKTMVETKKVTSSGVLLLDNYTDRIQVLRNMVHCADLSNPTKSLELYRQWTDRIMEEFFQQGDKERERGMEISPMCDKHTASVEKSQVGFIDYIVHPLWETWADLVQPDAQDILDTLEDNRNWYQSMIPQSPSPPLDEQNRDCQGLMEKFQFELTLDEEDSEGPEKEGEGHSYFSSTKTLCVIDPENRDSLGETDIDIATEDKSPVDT
Chain of Lysosomal acid glucosylceramidase (Homo sapiens) (P04062 whole entry, looked up): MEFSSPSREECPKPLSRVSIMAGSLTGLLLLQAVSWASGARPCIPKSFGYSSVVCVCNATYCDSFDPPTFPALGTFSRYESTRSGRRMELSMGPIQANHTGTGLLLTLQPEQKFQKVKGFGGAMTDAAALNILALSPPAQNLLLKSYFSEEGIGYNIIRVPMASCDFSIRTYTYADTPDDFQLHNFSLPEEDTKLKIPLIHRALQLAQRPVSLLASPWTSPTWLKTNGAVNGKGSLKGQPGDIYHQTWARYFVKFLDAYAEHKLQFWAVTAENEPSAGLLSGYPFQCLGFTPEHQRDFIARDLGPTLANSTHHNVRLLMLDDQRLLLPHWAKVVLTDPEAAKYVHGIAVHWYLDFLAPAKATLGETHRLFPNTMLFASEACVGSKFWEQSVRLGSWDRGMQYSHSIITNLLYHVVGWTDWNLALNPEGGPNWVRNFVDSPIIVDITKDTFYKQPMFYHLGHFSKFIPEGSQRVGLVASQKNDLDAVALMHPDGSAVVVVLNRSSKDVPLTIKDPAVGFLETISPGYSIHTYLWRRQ
Chain of Ubiquitin carboxyl-terminal hydrolase 1 (Homo sapiens) (O94782 whole entry, looked up): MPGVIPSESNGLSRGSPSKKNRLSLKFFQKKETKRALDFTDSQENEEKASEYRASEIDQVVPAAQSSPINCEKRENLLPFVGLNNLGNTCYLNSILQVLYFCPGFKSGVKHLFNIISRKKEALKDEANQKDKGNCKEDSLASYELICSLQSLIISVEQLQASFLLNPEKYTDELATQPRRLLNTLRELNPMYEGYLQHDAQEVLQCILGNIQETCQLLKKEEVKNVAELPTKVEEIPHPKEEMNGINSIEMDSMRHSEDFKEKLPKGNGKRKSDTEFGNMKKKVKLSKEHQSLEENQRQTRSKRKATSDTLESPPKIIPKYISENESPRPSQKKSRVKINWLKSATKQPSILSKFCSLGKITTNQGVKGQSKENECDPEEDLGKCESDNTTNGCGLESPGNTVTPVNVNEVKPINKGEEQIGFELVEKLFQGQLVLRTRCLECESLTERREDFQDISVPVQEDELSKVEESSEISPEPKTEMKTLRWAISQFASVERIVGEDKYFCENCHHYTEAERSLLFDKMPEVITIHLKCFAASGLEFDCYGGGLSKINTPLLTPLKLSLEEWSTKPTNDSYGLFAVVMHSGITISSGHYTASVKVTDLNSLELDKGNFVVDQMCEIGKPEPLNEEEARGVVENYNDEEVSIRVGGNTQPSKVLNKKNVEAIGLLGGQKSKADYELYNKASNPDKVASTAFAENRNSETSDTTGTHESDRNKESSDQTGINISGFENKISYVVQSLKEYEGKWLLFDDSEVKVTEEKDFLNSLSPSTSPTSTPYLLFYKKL
Chain of Cytochrome P450 2C19 (Homo sapiens) (P33261 whole entry, looked up): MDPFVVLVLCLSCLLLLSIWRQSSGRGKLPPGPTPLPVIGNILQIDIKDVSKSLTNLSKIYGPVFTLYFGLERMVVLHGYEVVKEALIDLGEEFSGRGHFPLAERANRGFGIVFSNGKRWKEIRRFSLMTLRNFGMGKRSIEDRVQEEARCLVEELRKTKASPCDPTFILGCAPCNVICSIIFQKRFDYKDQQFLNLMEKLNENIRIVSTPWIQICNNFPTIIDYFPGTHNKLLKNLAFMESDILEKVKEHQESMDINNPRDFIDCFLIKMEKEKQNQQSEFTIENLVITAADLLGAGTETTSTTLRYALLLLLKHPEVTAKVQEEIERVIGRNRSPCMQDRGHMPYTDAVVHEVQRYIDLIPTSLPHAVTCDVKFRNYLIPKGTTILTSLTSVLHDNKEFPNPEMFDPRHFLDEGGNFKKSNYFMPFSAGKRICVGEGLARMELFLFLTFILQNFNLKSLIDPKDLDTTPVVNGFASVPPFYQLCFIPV
Chain of Cytochrome P450 1A2 (Homo sapiens) (P05177 whole entry, looked up): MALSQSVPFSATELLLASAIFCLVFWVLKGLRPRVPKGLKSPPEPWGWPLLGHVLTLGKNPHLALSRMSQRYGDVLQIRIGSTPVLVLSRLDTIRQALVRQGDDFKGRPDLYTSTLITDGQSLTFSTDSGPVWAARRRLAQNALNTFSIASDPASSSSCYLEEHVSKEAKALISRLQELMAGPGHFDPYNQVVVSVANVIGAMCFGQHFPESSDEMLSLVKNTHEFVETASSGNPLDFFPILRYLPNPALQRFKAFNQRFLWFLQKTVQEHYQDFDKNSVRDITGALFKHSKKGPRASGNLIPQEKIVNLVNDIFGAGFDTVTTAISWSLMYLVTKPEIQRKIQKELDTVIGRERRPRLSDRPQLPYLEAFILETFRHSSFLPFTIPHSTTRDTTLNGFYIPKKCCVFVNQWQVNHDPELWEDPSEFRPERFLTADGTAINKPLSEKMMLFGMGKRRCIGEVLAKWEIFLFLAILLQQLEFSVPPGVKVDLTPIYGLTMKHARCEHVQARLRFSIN

With `Cc1ccccc1-c1cc(N2CCN(C)CC2)ncn1`, the Potency was > 11.4 µM (inactive) in experiment [1], > 46 µM (inactive) in experiment [5] and > 46 µM (inactive) in experiment [6]. For the same molecule, the activity change, negative = inhibition in [2] was -0.925% (inactive); in experiment [3] it was -7.69% (inactive); in [9], -4.37% (inactive). In [4], the activity, negative = inhibition is -0.251% (inactive). Also, the result in [7] was inactive. Further, the Potency entry in experiment [8], in experiment [10], in [11], in [12], in experiment [13] and in [14] was “inactive” in each case. The max response in experiment [9] (setting [19]) was 3.49%; in experiment [9] (setting [20]), -4.04%.

As to `COc1ncc2nc(-c3ccc(F)cc3)c(=O)n(C3CC3)c2n1`, the Potency in experiment [1] is > 11.4 µM (inactive); in [5] it was > 9.22 µM (inactive); in [6], > 46 µM (inactive). In addition, the values for the activity change, negative = inhibition in [2], in experiment [3] and in experiment [9] were -9.24% (inactive), -21.4% (inactive) and 4.43% (inactive), respectively. Also, in experiment [4], the activity, negative = inhibition was -4.24% (inactive). Also, in experiment [7], the outcome was inactive. In addition, the Potency entry in experiment [8], in experiment [10], in experiment [11], in experiment [12], in experiment [13] and in [14] was “inactive” in each case. In addition, the max response in experiment [9] (setting [19]) was determined as 16.8%; in experiment [9] (setting [20]), 19.3%.

For `Clc1ccccc1-c1cncnc1NCc1cccs1`, the Potency in experiment [1] is > 11.4 µM (inactive); in experiment [15], 3.98 µM (active); in [5] it was > 46 µM (inactive); in experiment [6], > 46 µM (inactive); in experiment [16], 0.501 µM (active); in experiment [18], 1.58 µM (active). Moreover, the activity change, negative = inhibition in experiment [2] is -10.1% (inactive); in experiment [9], 4.06% (inactive). Besides, in experiment [4], the activity, negative = inhibition is -9.78% (inactive). Moreover, in experiment [7], the molecule was classed as inactive. The Potency result in [17], in experiment [10], in experiment [11], in experiment [12] and in experiment [14] was “inactive” each time. Also, the max response turned out to be 21% in experiment [9] (setting [19]) and 23.3% in experiment [9] (setting [20]).

For the molecule `Cc1noc(C)c1-c1cc(NCCN2CCOCC2)ncn1`, the Potency in experiment [1] was > 11.4 µM (inactive); in experiment [5], > 46 µM (inactive); in experiment [6] it was > 46 µM (inactive); in experiment [10], 25.1 µM (active); in experiment [11], 22.4 µM (active). Also, the activity change, negative = inhibition in [2] is 27.9% (inactive); in [3], 20.1% (inactive); in experiment [9], 6.08% (inactive). Further, the activity, negative = inhibition in experiment [4] is 0.606% (inactive). Further, in experiment [7], the outcome was inactive. Further, the Potency result in [8], in experiment [12], in [13] and in [14] was “inactive” in each case. The figures for the max response in experiment [9] (setting [19]) and in experiment [9] (setting [20]) were 23.5% and 29.1%, respectively.

For `O=c1c(-c2cc(F)cc(F)c2)nc2cncnc2n1Cc1ccccc1`, the Potency in experiment [1] is > 11.4 µM (inactive); in experiment [5], > 9.22 µM (inactive); in experiment [6] it was > 46 µM (inactive). Moreover, the activity change, negative = inhibition was 16.7% (inactive) in experiment [2], -18% (inactive) in experiment [3] and 2.57% (inactive) in experiment [9]. The activity, negative = inhibition in experiment [4] is -8.19% (inactive). The max response in experiment [9] (setting [19]) was -10.3%; in experiment [9] (setting [20]) it was -10.6%. In addition, the Potency result in [10], in experiment [11], in experiment [12], in experiment [13] and in experiment [14] was “inactive” in each case.

For the molecule `CN1CCN(c2cc(-c3ccoc3)ncn2)CC1`, the Potency in experiment [1] is > 11.4 µM (inactive); in experiment [5], > 46 µM (inactive); in experiment [6] it was > 46 µM (inactive). The activity change, negative = inhibition in experiment [2] was -1.21% (inactive); in experiment [3], -3.33% (inactive); in experiment [9], 6.62% (inactive). For the same molecule, the activity, negative = inhibition in experiment [4] was 8.56% (inactive). Besides, the molecule was classed as inactive in experiment [7]. Further, the Potency result in experiment [8], in experiment [10], in experiment [11], in [12], in experiment [13] and in experiment [14] was “inactive” each time. Further, the max response in experiment [9] (setting [19]) was 23%; in [9] (setting [20]) it was 27.8%.
